PrPC TRFRET: cell surface PrPC inhibition, primary TR-FRET screen; P04156; TR-FRET read-out; inhibition, % at 13.8 µM; 370,000 tested, 0.43% active; in the data active = inhibition above about 24%; also: 0% = median of the test wells and 100% = reference compound wells
Y pestis TopoI: blocks Yersinia pestis topoisomerase I activity. Y. pestis Topo-I cleavage product accumulation, plate reader. 360,000 tested, 0.064% active. activity, % at 10 µM; in the data active = activity above about 50%, passing the limit was not always enough
Mtb FBA inh: inhibits M. tuberculosis FBA enzyme. AID 588726. inhibition, % at 1 µM. 360,000 tested, 2.3% active. purified M. tuberculosis FBA, fluorescence read-out. P9WQA3; in the data active = inhibition above about 27%;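 also: 0% = vehicle and 100% = reference inhibitor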
Target sequence (P9WQA3 whole entry, looked up): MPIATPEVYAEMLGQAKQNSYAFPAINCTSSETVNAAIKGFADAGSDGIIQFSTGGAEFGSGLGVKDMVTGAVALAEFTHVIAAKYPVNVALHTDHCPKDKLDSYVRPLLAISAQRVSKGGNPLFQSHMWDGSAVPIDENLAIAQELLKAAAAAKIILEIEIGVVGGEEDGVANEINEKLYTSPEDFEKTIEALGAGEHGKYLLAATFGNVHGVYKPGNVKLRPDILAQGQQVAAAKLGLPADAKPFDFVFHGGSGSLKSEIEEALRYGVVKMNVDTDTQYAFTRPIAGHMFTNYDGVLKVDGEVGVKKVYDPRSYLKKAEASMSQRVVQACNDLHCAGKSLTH
PrP 5UTR inh: suppresses PrP 5' UTR mRNA reporter expression | cell-based PrP 5' UTR mRNA reporter, plate reader | inhibition, % (no concentration beside the values) | 340,000 tested, 0.35% active | AID 488862; in the data active = inhibition above about 52%; also: 0 = median of the neutral control wells
Mtb hypoxia inh: reduces hypoxia-regulated biosensor signal in M. tuberculosis | M. tuberculosis hypoxia-regulated fluorescent reporter, fluorescence | 300,000 tested, 0.1% active | fluorescence inhibition, % (test concentration not listed); in the data active = fluorescence inhibition mostly above about 23%, no sharp cut-off; inactive = mostly below about 17%
GDH-TPI counter: counter-screen for M. tuberculosis FBA inhibitors: GDH-TPI coupled enzymes; GDH-TPI coupled enzyme counterscreen, NADH absorbance; inhibition, % at 4.8 µM; AID 588335; 360,000 tested, 1.2% active; in the data active = inhibition above about 30%;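 also: 0% = DMSO wells and 100% = wells lacking the enzyme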
Starred values were filed as active, the others as inactive; nt = not tested or not shown; + = active, no number. Hits are enriched below; roughly 3.8% of the tested compounds scored in any of these assays.

SMILES | PrPC TRFRET | Y pestis TopoI | Mtb FBA inh | PrP 5UTR inh | Mtb hypoxia inh | GDH-TPI counter
CC(C)c1ccc(/C=N/NC(=O)c2cccc(S(=O)(=O)N3CCOCC3)c2)cc1 | 5.3 | -2.1 | 3.8 | -32.4 | nt | 3.1
CC(=NNC(=O)CNC(=O)C(c1ccccc1)c1ccccc1)c1ccco1 | nt | nt | nt | nt | 17.0 | nt
O=c1cc(/C=C/c2ccccc2)oc2ccccc12 | -14.7 | 3.3 | 6.1 | -108.9 | 4.6 | 31.7*
O=C(COC(=O)C=Cc1cccs1)NC(=O)Cc1ccccc1 | nt | nt | nt | nt | 12.4 | nt
Cc1nnc(NCc2ccccc2)c2ccccc12 | -8.8 | 3.8 | 1.4 | -3.7 | 80.8* | -5.6
CN1C(c2ccccc2)CC(=NO)CC1c1ccccc1 (stereo not drawn) | 7.9 | 2.7 | 2.2 | -20.5 | 6.0 | 9.6
CC(C)(C)OC(=O)N/N=C/c1ccc(N2CCOCC2)s1 | -9.0 | -0.5 | -3.2 | -44.3 | nt | 35.1*
N#Cc1cnn2c(C(F)(F)F)cc(-c3ccccc3)nc12 | 5.3 | -2.9 | 7.2 | 3.1 | -1.8 | 15.4
NC(=O)c1nn(-c2ccccc2)nc1NC(=O)CN1CCCC1 | 3.3 | -2.0 | 25.5 | -10.4 | 17.7 | 0.0
C/C(=N\NC(=O)c1ccc(N/N=C(\C)c2ccncc2)cc1)c1ccncc1 | -18.3 | -5.5 | -3.7 | -22.4 | nt | 31.5*
O=C(NN=Cc1ccc(OC(=O)c2ccccc2Br)cc1)c1ccccn1 | nt | nt | nt | nt | 6.1 | nt
c1ccc(C2Nc3ccccc3-c3nc4ccccc4n32)nc1 (stereo not drawn) | 5.8 | -1.9 | 118.9* | -10.1 | nt | 4.5
CCC1=C(OC(=O)N(CC)CC)N2C(=O)OC(=NCCc3c[nH]c4ccccc34)[C@]2(Cc2ccccc2)C2C1=CCC1C(=O)N(C)C(=O)C12 (stereo partly drawn) | nt | nt | nt | nt | 6.3 | nt
Cc1cc2cc(C(c3nnnn3CC3CCCO3)N3CCCc4ccccc43)c(=O)[nH]c2cc1C (stereo not drawn) | -12.8 | -7.6 | 4.5 | -1.5 | -3.7 | 33.9*
C=CC1C(OC2OC(CO)C(O)C(O)C2O)OC=C2C(=O)OCC[C@]21O (stereo partly drawn) | nt | nt | nt | nt | 0.6 | nt
CO/N=C/C=C1/N(C)c2ccccc2C1(C)C | 5.4 | 2.0 | -2.3 | 0.3 | nt | 60.5*
CNS(=O)(=O)c1cc(Cl)ccc1Sc1ccccc1C(=O)O | 0.5 | 6.5 | -0.2 | -58.0 | -0.2 | -3.1
COc1ccccc1[C@@H]1C(c2ccccc2)=NN(c2ccc(Br)cc2)[C@H]1C(=O)N1CCOC1=O | 5.3 | -17.5 | 30.5* | 6.5 | -0.7 | 1.8
COC(CNC(=O)c1coc2nc3ccccc3nc12)OC | -6.4 | -4.5 | 120.1* | -29.6 | 0.9 | 29.1
N#Cc1nc(-c2ccco2)oc1NCc1cccnc1 | -2.3 | -6.3 | 23.2 | 4.9 | -12.8 | 15.9
CC(C)(C)C(=O)Nc1ccc2c(c1)OCCOCCOc1cc(NC(=O)C(C)(C)C)ccc1OCCOCCO2 | -8.0 | -0.7 | 4.5 | -16.4 | 35.8* | -0.6
Cc1ccc2nc(/C(C#N)=C\c3cc(C)n(-c4cccc([N+](=O)[O-])c4)c3C)[nH]c2c1 | 2.9 | 5.6 | -0.1 | -13.2 | 5.7 | 31.6*
Cc1cc(NCc2ccco2)nc2cc(O)ccc12 | 2.2 | -1.6 | 124.3* | 2.2 | -9.6 | 10.1
Cc1ccc(N2N=C(c3ccc(Br)cc3)CCC2=O)cc1 | 9.0 | 3.3 | 0.3 | -12.8 | 7.2 | 3.0
Cc1onc(-c2ccccc2Cl)c1C(=O)Nc1nnc(-c2ccc(F)cc2)s1 | 3.5 | 9.9 | 16.5 | -23.3 | -2.3 | 18.7
SMILES | PrPC TRFRET | Y pestis TopoI | Mtb FBA inh | PrP 5UTR inh | Mtb hypoxia inh | GDH-TPI counter
CCn1cc(/C=C(\NC(=O)c2ccccc2F)C(=O)N2CCOCC2)c2ccccc21 | nt | 22.3 | -1.7 | -62.4 | 4.3 | 30.8*
COc1cccc(-c2cc3nc(-c4ccccc4)cc(=O)n3[nH]2)c1 | 10.1 | -0.6 | 84.5* | -34.8 | -3.6 | 14.5
COc1cccc(/C=N/NC(=S)Nc2cccc(S(=O)(=O)N(C)C)c2)c1 | 1.6 | -0.2 | 1.1 | -15.0 | nt | 16.9
NC(=O)NN=Cc1sc(N2CCCCC2)nc1-c1cccs1 | nt | nt | nt | nt | -2.3 | nt
CCOC(=O)c1c(C)[nH]c(C(=O)OCC(=O)Nc2ccc(Cl)cn2)c1C | 2.4 | -7.1 | 3.7 | 3.5 | -0.8 | 11.1
Cc1nc2ccccn2c1C(O)=C1C(=O)C(=O)N(CCCn2ccnc2)C1c1ccncc1 (stereo not drawn) | nt | nt | nt | nt | 5.3 | nt

Screening data: PubChem BioAssay, several laboratories
